# Bead autofluor: counter-screen for toxin protease inhibitors: compound fluorescence | compound autofluorescence counterscreen, microsphere flow cytometry; hits give high values | fluorescence intensity (test concentration not listed) | hit rate 3.1% among 360,000; in the data active means fluorescence intensity above about 16000; inconclusive means no clear call, values can overlap the other calls
# BH1578 lux ind: inducers of Vibrio cholerae quorum light production without autoinducers; hit rate 0.16% among 350,000; V. cholerae BH1578 lux reporter, luminescence, 6 h; activation, % at 18.7 µM; in the data active means activation mostly above about 9.7%, no sharp cut-off; inconclusive means no clear call, values can overlap the other calls; inactive means mostly below about 3.7%
# Anthrax LF inh2: inhibitors of Bacillus anthracis lethal factor protease; P15917; multiplex microsphere protease cleavage assay, LF; inhibition, % at 10 µM; hit rate 0.12% among 360,000
# BoNT-A LC inh2: BoNT A light chain protease inhibition. hit rate 0.17% among 360,000. inhibition, % at 10 µM. multiplex microsphere protease substrate cleavage, flow cytometry
# BJeLR lethal: kills HRASV12-expressing BJeLR cells. AID 1554. inhibition, % (test concentration not listed). BJeLR (HRASV12) viability, CellTiter-Glo ATP luminescence, 48 h. hit rate 0.17% among 300,000; in the data active means inhibition above about 50%; inconclusive means no clear call, values can overlap the other calls
# BoNT-F LC inh: blocks Botulinum neurotoxin F light chain protease; Multiplex microsphere protease cleavage assay, flow cytometry; inhibition, % at 10 µM; hit rate 0.22% among 360,000; AID 588497; in the data active means inhibition above about 35%, passing the limit was not always enough; inconclusive means no clear call, values can overlap the other calls
# A number is an active result; 0 = inactive; ? = inconclusive; - = not tested or not shown. A selection: hits, their analogues and other compounds. The true share with any hit is near 3.7%. Unless noted, no stated cut-off is given here; in the data, active means inhibition above about 30%; inconclusive means no clear call, values can overlap the other calls; inactive means below that.
SMILES,Bead autofluor,BH1578 lux ind,Anthrax LF inh2,BoNT-A LC inh2,BJeLR lethal,BoNT-F LC inh
OC(CCCCN1CCCCC1)c1ccccc1 (configuration not stated),22737,0,0,?,0,0
O=C(OCc1cccc(F)c1)c1ccc2c(c1)-c1ccccc1C2=O,22813,0,0,0,0,0
CCCNc1cc(C)oc(=O)c1C(=O)CC,0,0,0,0,0,0
CC(=O)OCCOc1nc(NC(C)C)nc(NC(C)C)n1,0,0,0,0,0,0
CC(C)N1CCC1(C)C(=O)Nc1nccc2cccnc12 (configuration not stated),0,0,0,0,-,0
COc1ccc(C(O)c2nc(-c3cccc(CO)c3)cs2)cc1 (configuration not stated),0,0,0,0,-,0
CCC(=O)N1CN(S(=O)(=O)c2ccc(C)cc2)CC1C (configuration not stated),21656,0,0,0,0,0
O=C(O)C1CCCCC1C(=O)Nc1cccc2ccccc12 (configuration not stated),20285,0,0,0,0,0
O=C(CCS(=O)(=O)c1ccc(Br)s1)NCc1ccc2c(c1)OCO2,22950,0,0,?,0,0
O=C(Nc1ccccc1)NC1(C(=O)NCc2ccco2)CCCCC1,17118,0,0,0,0,0
Cc1ccc(S(=O)(=O)c2c(N)n(CCCO)c3nc4ccccc4nc23)cc1,0,0,0,0,0,0
CC(CNC(=O)Cn1cnc2c(NCc3ccccc3)ncnc21)c1ccccc1 (configuration not stated),0,0,0,0,-,0
CCOc1ccc(OCc2cccc(C(=O)O)c2)cc1,22901,0,0,0,55.3,0
Cc1ccc(-c2n[nH]c(=S)n2Cc2ccccc2)cc1,22893,0,0,?,0,0
CN1CC(O)(C(O)C(O)C(O)CO)SC1=S (configuration not stated),0,0,0,0,-,0
C/C(=N\NS(=O)(=O)c1ccc(Cl)c([N+](=O)[O-])c1)c1ccc(C)o1,0,0,0,0,0,0
COc1cccc(CN2CCC2(C)C(=O)Nc2cnc3ccccc3c2)c1F (configuration not stated),0,0,0,0,-,0
COCCNC(=O)C1(C)CCN(C(=O)c2cc(C(C)(C)C)nn2C)C1 (configuration not stated),0,0,0,0,-,0
COCC(=O)Nc1c(C(=O)Nc2ccccc2OC)oc2ccccc12,23967,0,0,0,0,0
CC(Sc1nc2ncc(Cl)cc2[nH]1)C(=O)Nc1ccccc1[N+](=O)[O-] (configuration not stated),0,0,0,0,-,0
NC(=O)C1CCN(c2ncccc2[N+](=O)[O-])CC1,?,0,0,0,0,0
NC(c1csc(Nc2ccccn2)n1)C1CCCCC1 (configuration not stated),0,0,0,0,-,0
CCn1cc(C(=O)NCc2ccco2)c(=O)c2cc(S(=O)(=O)N3CCc4ccccc4C3)ccc21,20784,0,0,0,0,0
CN(C)S(=O)(=O)N1CCN(c2ccc(Cl)cc2)CC1,16470,0,0,0,0,0
O=C(NC(=S)N1CC=CCC1)c1ccccc1,0,0,0,0,-,0
SMILES,Bead autofluor,BH1578 lux ind,Anthrax LF inh2,BoNT-A LC inh2,BJeLR lethal,BoNT-F LC inh
COCC(=O)Nc1ccccc1C(=O)Nc1ccc(OC)cc1,22328,0,0,0,0,0
O=S1(=O)N[C@@H](Cc2ccccc2)COc2cc(N3CCN(Cc4ccccc4F)CC3)ccc21,0,-,0,0,-,0
CN1OC[C@@H]2CN(C(=O)CCc3ccccc3)[C@H](c3cccc(N4CCOCC4)c3)C[C@@H]21,0,0,0,0,-,0
COc1ccc(-c2coc3c(C(=O)NCc4ccc(OC)c(OC)c4)cccc23)c(C)c1,0,0,0,0,-,0
CCC(=O)Nc1ccc(-c2nnc(SCC(=O)Nc3nccs3)n2C)cc1,19859,0,0,0,0,0
CCC1([N+](=O)[O-])COC(c2ccc(Cl)cc2)OC1 (configuration not stated),0,0,0,0,-,0
Cc1ccc(N2C(=O)C3C4C=CC(C4)C3C2=O)cc1C (configuration not stated),22226,0,0,0,0,0
COc1ccc(CN(C(=O)CN2C(=O)C(C)Oc3ccccc32)C2CCCC2)c(OC)c1 (configuration not stated),0,0,0,0,0,0
O=C(Nc1ccc(N2CCN(C(=O)c3ccc(Cl)cc3)CC2)cc1)c1cc2ccccc2o1,21324,0,0,0,0,0
O=C(O)c1ccc(-c2ccc(OS(=O)(=O)c3ccccc3F)cc2)cc1,0,0,0,0,0,0

# Source: PubChem BioAssay (several laboratories)
